Compound activity (PubChem BioAssay)
HTT aggregate = qHTS Multiplex Assay to Identify Dual Action Probes in a Cell Model of Huntington: Aggregate Formation (GFP) | Potency, µM (top dose mostly 46.1 µM), for inactives: top-dose activity change, negative = inhibition, usual class: inhibitors | actives 1.1% (n = 220,000) | PC12 HttQ103-GFP aggregates, Acumen cytometry, 40 h; further: on the % scale 0 is the no-effect control and ±100 the full control effect; nearly all actives have a fitted effect of over 60% in size
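Multiplexed with ATP-based cell death, this channel scores GFP aggregates in PC12 cells expressing inducible HTTex1-Q103-GFP. Induction used 100 nM tebufenozide; compounds were tested in concentration series.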
ALDH1A1 inh = qHTS Assay for Inhibitors of Aldehyde Dehydrogenase 1 (ALDH1A1) | actives 7.3% (n = 220,000) | Potency, µM (series often up to 75.3 µM), for the others: at the top dose activity, negative = inhibition, actives largely listed as inhibitors | Purified ALDH1A1, NADH fluorescence, propionaldehyde substrate | AID 1030, 2008; active means well fitted inhibition curve with a large enough effect, not every such curve was filed as active; inconclusive means small, poorly fitted or top-dose-only effect, or another doubt; inactive means no such curve, though single readings can be large or run the other way;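 further: plate controls were no enzyme wells and a reference inhibitor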
Target sequence (P00352 whole entry, looked up): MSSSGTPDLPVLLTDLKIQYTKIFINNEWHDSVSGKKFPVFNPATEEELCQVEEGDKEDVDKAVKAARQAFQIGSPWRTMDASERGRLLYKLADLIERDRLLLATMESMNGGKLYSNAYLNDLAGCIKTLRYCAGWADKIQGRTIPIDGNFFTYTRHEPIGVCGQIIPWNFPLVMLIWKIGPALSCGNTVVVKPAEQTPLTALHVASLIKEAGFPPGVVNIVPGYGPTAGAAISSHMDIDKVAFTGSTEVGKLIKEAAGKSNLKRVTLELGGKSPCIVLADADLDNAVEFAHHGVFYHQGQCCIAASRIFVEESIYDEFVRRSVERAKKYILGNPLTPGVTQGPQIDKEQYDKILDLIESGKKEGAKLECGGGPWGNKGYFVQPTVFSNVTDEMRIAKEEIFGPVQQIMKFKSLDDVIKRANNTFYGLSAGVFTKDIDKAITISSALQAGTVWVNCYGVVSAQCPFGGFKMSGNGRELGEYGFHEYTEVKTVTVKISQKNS
HPGD block = qHTS Assay for Inhibitors of HPGD (15-Hydroxyprostaglandin Dehydrogenase); Potency, µM, for the others: at the highest dose activity change, negative = inhibition, hits mostly inhibitors; 15-hydroxyprostaglandin dehydrogenase [NAD(+)] (Homo sapiens), P15428; actives 4.3% (n = 150,000); purified HPGD, NADH fluorescence kinetic, PGE2 substrate; active means well fitted inhibition curve with a large enough effect, not every such curve was filed as active; inconclusive means small, poorly fitted or top-dose-only effect, or another doubt; inactive means no such curve, though single readings can be large or run the other way; further: on the % scale 0 is the no-effect control and ±100 the full control effect
Target sequence (P15428 whole entry, looked up): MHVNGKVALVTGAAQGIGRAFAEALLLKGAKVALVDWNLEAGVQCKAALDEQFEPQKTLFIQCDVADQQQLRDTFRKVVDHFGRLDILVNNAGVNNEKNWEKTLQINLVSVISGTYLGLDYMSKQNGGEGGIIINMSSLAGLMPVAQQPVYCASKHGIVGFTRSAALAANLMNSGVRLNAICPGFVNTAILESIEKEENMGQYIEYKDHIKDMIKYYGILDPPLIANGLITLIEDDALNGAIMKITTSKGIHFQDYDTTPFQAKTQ
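NADH formation kinetics: reaction with 30 uM PGE2 and 1 mM NAD+ (final), 20 nM enzyme, Tris-HCl pH 8 with Tween 20, after 15 min compound preincubation at room temperature. Fluorescence change, last versus first of five reads.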
Lamin A splicing = qHTS Assay for Modulators of Lamin A Splicing; AID 1487, 2009; HeLa LMNA splicing GFP/RFP minigene ratio, 48 h; actives 0.01% (n = 200,000); Potency, µM (highest dose often 46.1 µM), without a hit: at the highest dose ratio change, negative = inhibition, most hits filed as inhibitors; active means well fitted inhibition curve with a large enough effect in the signal ratio, with a control signal flat, not every such curve was filed as active; inconclusive means small, poorly fitted or top-dose-only effect, or effect the other way, or a change in a side signal; the % refers to the signal ratio; further: on the % scale 0 is the no-effect control and ±100 the full control effect
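Read-out is the ratio of GFP to DsRed2 object intensity, acquired by 488 nm laser-scanning cytometry on HeLa lamin A-EGFP minigene reporter cells. Compound incubation 48 hrs at 37 °C in Opti-MEM with 2% FBS; DMSO 0.5% final.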
HTT ATP protect = qHTS Multiplex Assay to Identify Dual Action Probes in a Cell Model of Huntington: Cytoprotection (ATP); PC12 HTT-Q103 induced, cytoprotection, ATP luminescence, 40 h; Potency, µM (series often up to 56.4 µM), without a hit: cytoprotection (ATP increase), usual class: activators; actives 0.14% (n = 230,000); AID 1471, 2008; further: % of control where 0% means no effect; nearly all actives have a fitted effect of over 45% in size
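Stable PC12 Q103-GFP cells in serum-supplemented, phenol red-free DMEM; induction by tebufenozide at 100 nM final; compound dose series; cell viability quantified luminescently from ATP.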
Luc counter = Counterscreen for Luciferase (Kinase-Glo TM) Inhibition; Luciferin 4-monooxygenase (Photuris pensylvanica), Q27757; Kinase-Glo luciferase, ATP luminescence, 8 min; Potency, µM (titrated, usually from 38.3 µM), inactives show top-dose activity change, negative = inhibition, hits mostly inhibitors; actives 0.28% (n = 200,000); AID 1379, 2008; further: on the % scale 0 is the no-effect control and ±100 the full control effect; nearly all actives have a fitted effect of over 60% in size
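Light output from Kinase-Glo luciferase with luciferin and 10 uM ATP in 50 mM imidazole pH 7.2, KCl, MgCl2, Tween 20, BSA; compound pin-delivered, 8-min ambient incubation, then luminescence read.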
* = called active by the depositor; ? = inconclusive; · = no result given; [ ] = another dose, or the depositor's remark. An excerpt weighted towards active compounds, which were near 9% of everything screened. Unless noted, the call rests on the fitted dose curve; in most records, active means well fitted curve in the direction sought with a large enough effect; inconclusive means small, poorly fitted or top-dose-only effect, or another doubt; inactive means no such curve, though single readings can be large; an effect the other way counts as inactive or inconclusive. Potency means the concentration at half of the fitted maximal effect.

SMILES	HTT aggregate	ALDH1A1 inh	HPGD block	Lamin A splicing	HTT ATP protect	Luc counter
CC(=O)OCCCN1C(=O)c2ccc(Br)cc2C1=O	4%	?	-25%	5%	-11%	-4%
CC1(C)Oc2ccc(C(=O)NN)cc2NC1=O	-7%	1.6µM*	·	·	-47%	1%
O=C1c2ccccc2-c2c1cccc2C(=O)N1CCCCC1	-11%	-4%	0%	-10%	17%[10 µM]	2%
O=C(N1CCOCC1)n1nnc2ccccc21	9%	-9%	-5%	1%	-58%	-6%
COC(=O)c1ccc(C)c(NC(=O)CCSc2ccccc2)c1	7%	-16%	-19%	17%	-82%	-1%
O=C(NCc1ccccc1)c1cc2nc(C3CC3)cc(C(F)(F)F)n2n1	-14%	-7%	-23%	4%	-21%	1%
CN(C)/C=C/c1onc(-c2c(Cl)cccc2Cl)c1C#N	-1%	13µM*	·	-4%[9.22 µM]	8%	-3%
CC(=O)c1sc(NC(=O)C=C(C)C)nc1C	-5%	?	-21%	7%	-17%[10 µM]	-25%
CS(=O)(=O)N1CCN(c2ccccc2NC(=O)C(c2ccccc2)c2ccccc2)CC1	1%	6.3µM*	-9%	3%	3%	-4%
O=C(c1ccccc1)N1CCN(c2ncnc3sc4c(c23)CCC4)CC1	35µM*	1.3µM*	-14%	?	0%[10 µM]	0%
O=C1/C(=C/c2ccco2)SC(=S)N1CC1CCCO1 (stereo not given)	-8%[9.22 µM]	·	·	·	12%[10 µM]	·
O=C1C=C(N(CCO)Cc2ccccc2)c2ccccc2C1=O	8.9µM*	?	·	-7%[9.22 µM]	-161%	-7%
COc1ccc(N2CCN(C(c3nnnn3CCc3ccccc3)C(C)C)CC2)cc1 (stereo not given)	0%	10%	-1%	?	7%	-5%
CC1CCCC(C)N1/N=C/C=C/c1ccccc1[N+](=O)[O-] (stereo not given)	9%	3.5µM*	·	-16%[46 µM]	10%[10 µM]	2%
CC(=O)Nc1ccc(S(=O)(=O)Nc2nc3ccc(C)cc3s2)cc1	7%	-14%	-21%	9%	-7%	3%
COc1ccc(C(c2c(O)ccc3ccccc23)N2CCOCC2)c(OC)c1 (stereo not given)	?	?	-20%	?	?	11%
CC(=O)Nc1cccc(-c2nnc(SCC(=O)n3c4c(c5ccccc53)CCCC4)n2C)c1	-12%	22µM*	-12%	4%	16%	-5%
Cc1ccc(-n2c(Cl)c(Cl)nc(Cl)c2=O)cc1	4.5µM*	0.63µM*	2.5µM*	?	·	-2%
CCOC(=O)C1=C(c2ccccc2)NC(=O)NC1c1ccc(O)c(OCC)c1 (stereo not given)	22%	-11%	·	-10%[46 µM]	-24%	-1%
Cc1ccc(NNC(=O)c2ccno2)cc1Cl	8%[9.22 µM]	14µM*	·	?	-14%[10 µM]	·
CC(=O)NCCNc1nc(-c2ccccc2C(F)(F)F)nc2ccccc12	·	15%	-17%	-4%	-15%	4%
COCCn1c(SCC(=O)c2ccc(F)cc2)nnc1C(C)C	7%	13µM*	-21%	9%	-5%[10 µM]	-2%
O=C(Cn1c(=O)[nH]n(-c2ccccc2)c1=O)N1CCCc2ccccc21	1.3µM*	-8%	-6%	2%	-20%[10 µM]	2%
COc1ccc(COc2ccsc2C(=O)Nc2ccc(Cl)c(Cl)c2)cc1	-27%	6%	-20%	?	-31%	-2%
CCN1CCN(C(=O)c2ccccc2N(Cc2ccccc2)S(=O)(=O)c2ccc(C)cc2)CC1	-1%[9.22 µM]	2%	-11%	3%	-2%	0%
SMILES	HTT aggregate	ALDH1A1 inh	HPGD block	Lamin A splicing	HTT ATP protect	Luc counter
COC(=O)Cc1[nH]nc2c1C1(C(=O)N(Cc3ccccc3)c3ccccc31)C(C#N)=C(N)O2 (stereo not given)	-28%	20µM*	-1%	19%	-7%	3%
O=C(CCl)NCc1c(Cl)cccc1-n1cccc1	13µM*	28µM*	-5%	?	-61%	-5%
Cc1cc(C)c2cc(C(O)c3nnnn3Cc3ccccc3)c(=O)[nH]c2c1 (stereo not given)	-1%	-11%	-24%	13%	-3%[10 µM]	1%
CCCNC(=O)OC[C@@H]1O[C@H](CCO/N=C\c2ccc(C(=O)N3[C@H](c4ccc(C)cc4)[C@@H](C)CC[C@H]3C(=O)OC)cc2)C=C[C@@H]1Oc1ccc(OC)cc1	·	-5%[13.5 µM]	·	·	-46%[10 µM]	·
N#CC1=C(Nc2ccccc2)SC=C(c2ccc(Cl)c(Cl)c2)N=C1N1CCOCC1	15%	?	-7%	13%[0.0737 µM]	7%	-3%
CCOC(=O)c1c(NC(=O)CSc2ncnc3ccccc23)sc(C)c1C	6%	14µM*	-15%	?	·	-3%
O=C(COc1ccc(S(=O)(=O)NC2CCCCC2)cc1)NCCC1=CCCCC1	-27%	7.1µM*	-6%	2%	1%[10 µM]	1%
CCOc1cc(C(=O)Nc2ccc(C)cc2C)ccc1OCC(=O)N1CCCCC1	-16%	2%	-2%	-1%	13%[10 µM]	0%
Cc1ccc2c(CSc3nnc(N)s3)cc(=O)oc2c1	-8%	22µM*	20µM*	4%	-11%	-6%
CN1CC(=O)N(CC(=O)N2CCC(Cc3ccccc3)CC2)C1=O	6%	?	·	18%[46 µM]	?	1%
CCC(SCC(=O)OC)C(=O)Nc1nnc(C(C)C)s1 (stereo not given)	19%	-11%	0%	-2%	15%	1%
Nc1nc(-c2ccccc2)[nH]c(=O)c1N	-3%	?	?	-5%	·	-15%
N/C(=N\OC(=O)c1cccc([N+](=O)[O-])c1)c1ccccn1	20%	?	·	-12%[46 µM]	-115%	13µM*
O=C(NCc1ccco1)c1cc2c(s1)CCCCC2	-11%	28µM*	16µM*	2%	-16%[10 µM]	-9%
C=CCNC(=O)CSc1ccc(Cl)cc1	5%	14%	-15%	3%	-7%[0.074 µM]	7%
Cc1cc(C)n(CCc2nc3c4ccccc4nc(SCc4ccc(F)cc4)n3n2)n1	·	·	·	-5%[46 µM]	·	·
COc1ccc(C(=O)N2CCN(c3ccc([N+](=O)[O-])c(NCCc4ccc(OC)c(OC)c4)c3)CC2)cc1	-32%	?	-14%	?	·	3%
O=S(=O)(c1ccccc1F)N(Cc1ccco1)Cc1nnc(-c2ccccc2Br)o1	-25%	14µM*	25µM*	?	-4%[10 µM]	2%
CCc1ccccc1NC(=S)N1CCN(c2ccccn2)CC1	18%	-12%	-9%	-8%	12%[10 µM]	-2%
Cc1ccccc1OCC(=O)O/N=C(\N)Cc1cccs1	6%	7.1µM*	-15%	7%[0.0737 µM]	-23%	0%
c1ccc2c(c1)OCC(c1csc3ncnc(N4CCCCC4)c13)O2 (stereo not given)	11µM*	-6%	-14%	-5%	24%[10 µM]	-3%
